Assay outcomes as filed in PubChem BioAssay.
PKM2 activator: increases activity of human pyruvate kinase M2; Potency, µM (highest dose often 57.5 µM), for inactives: top-dose activation, most hits filed as activators; 260,000 compounds, 0.34% hits; P14618; AID 1631; purified PKM2, Kinase-Glo ATP luminescence, activation; response scale: 0% is enzyme alone, no compound; also: potency is read from the fitted curve at half-maximal effect; % is scaled to controls: 0 for no effect and ±100 for the full control effect; nearly all actives have a fitted effect of over 55% in size
Target sequence (P14618 whole entry, looked up): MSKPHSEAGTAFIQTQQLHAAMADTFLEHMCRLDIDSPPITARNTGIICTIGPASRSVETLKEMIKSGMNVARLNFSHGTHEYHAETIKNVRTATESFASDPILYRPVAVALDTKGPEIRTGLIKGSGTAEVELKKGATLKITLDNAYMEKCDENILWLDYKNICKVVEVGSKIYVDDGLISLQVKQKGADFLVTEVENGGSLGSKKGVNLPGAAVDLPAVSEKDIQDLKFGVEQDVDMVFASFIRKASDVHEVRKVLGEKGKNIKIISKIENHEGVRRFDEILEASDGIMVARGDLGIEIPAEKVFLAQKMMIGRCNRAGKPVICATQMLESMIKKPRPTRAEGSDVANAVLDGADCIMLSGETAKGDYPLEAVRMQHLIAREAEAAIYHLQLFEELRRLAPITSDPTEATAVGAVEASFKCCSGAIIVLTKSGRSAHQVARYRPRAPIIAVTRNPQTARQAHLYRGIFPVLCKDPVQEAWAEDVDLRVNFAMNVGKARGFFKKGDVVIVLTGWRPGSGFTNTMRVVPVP
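ATP formation by purified human PK-M2, quantified via coupled luciferase luminescence after 1 h at room temperature with 0.1 mM ADP and 0.5 mM PEP final.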
BRCA1 expr act: increases BRCA1 expression. Potency, µM (doses to about 46.1 µM), for inactives: at the highest dose activation, hits mostly activators. 380,000 compounds, 1.1% hits. MCF7-BRCA1-FFLuc reporter, luminescence, 48 h; response scale: scaled: vehicle 0%, 10 µM genistein 100%; also: potency is read from the fitted curve at half-maximal effect; nearly all actives have a fitted effect of over 80% in size
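MCF7 cells carrying a BRCA1-firefly luciferase reporter (2000 cells/well, phenol-red free MEM) were attached for 2 h at 37 °C, then given compounds for 48 h. Luminescence was read 15 min after luciferase reagent; activity normalized to genistein (10 microM) and DMSO.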
TRPML1 blocker: inhibitors of human TRPML1 channel. Q9GZU1. TRPML1-inducible cells, Ca2+ dye fluorescence, FDSS; stronger effect = lower value; inhibition of EC80 agonist-evoked calcium signal. activity change, negative = inhibition, % (concentration not given with the values). 390,000 compounds, 0.02% hits; in the data active = activity change below about -50%; inconclusive = between about -30% and that limit;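 also: stimulus is agonist 54-4 at its EC80 concentration; % is scaled to controls: 0 for no effect and ±100 for the full control effect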
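Calcium fluorescence in TRPML1-DL cells induced overnight with Tet: a 110 s read after compound pin addition, then a 110 s antagonist read after challenge with 54-4 at 4 uM final (EC80).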
IL-2 act: IL-2 activation; IL-2 activation reporter assay, cell-based qHTS; stimulated with anti-CD3/CD4/CD28 beads; in transgenic mouse T cells; activation, % (series mostly up to about 46 µM); 360,000 compounds, 0.065% hits; AID 652025; in the data active = activation above about 50%; inconclusive = mostly about 30% to 49%; also: 0% is about no effect
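First, unstimulated transgenic mouse T cells were exposed to compound for 60 min. Next, anti-CD3/anti-CD4-coated beads with anti-CD28 were added. Finally, after 18 h at 37 degrees C, EGFP and DsRed were imaged.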
TRPML1 ag: agonists of human TRPML1 channel; Q9GZU1; TRPML1-expressing cells, Ca2+ dye fluorescence, FDSS; activation, % (test concentration not listed); 410,000 compounds, 0.12% hits; AID 624414; in the data active = activation above about 50%; inconclusive = mostly about 30% to 49%; also: 0% is about no effect
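In this qHTS format, compounds were pin-transferred onto Ca8-dye-loaded TRPML1-DL cells induced with Tet overnight, and intracellular Ca2+ fluorescence was recorded kinetically for 110 s after a 10 s baseline. A subsequent 4uM final 54-4 (EC80) addition followed by a second 110 s read served as the antagonist phase.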
PTAP TSG101 blk: blocks PTAP/TSG101 interaction to inhibit HIV-1 budding; Q99816; Fluorescence polarization, FITC-PTAP peptide / Tsg101 binding; Potency, µM (series often up to 115 µM), inactives show at the highest dose activity change, negative = inhibition, actives largely listed as inhibitors; 340,000 tested, under 10 active; AID 493005; active = well fitted inhibition curve with a large enough effect in the main read-out, with a control signal flat, not every such curve was filed as active; inconclusive = small, poorly fitted or top-dose-only effect, or effect the other way, or a change in a side signal; inactive = no such curve, though single readings can be large or run the other way; also: potency is read from the fitted curve at half-maximal effect; % of control where 0% means no effect
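FP read-out: FITC-PTAP peptide, 50 nM final, binding Tsg101 binding domain, 10 uM final; 20 min, r.t.; 10 mM HEPES pH 7.5, 0.15 M NaCl, 0.01% Tween 20, 3 mM EDTA, 0.1 mM TCEP.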
* = called active by the depositor; ? = inconclusive; nt = not tested or not shown. The list is not random: actives were taken first. Their share in the collection is about 1.3%. Unless noted, calls follow the shape of the dose curve; as a rule, active = well fitted activation curve with a large enough effect; inconclusive = small, poorly fitted or top-dose-only effect; inactive = no such curve, though single readings can be large or run the other way.

SMILES	PKM2 activator	BRCA1 expr act	TRPML1 blocker	IL-2 act	TRPML1 ag	PTAP TSG101 blk
COc1cccc(CNC(=O)CCCN2C(=O)CSc3c2c(C)nn3-c2ccccc2)c1	nt	0%	-1	nt	0	nt
COc1cccc2c1C(=O)/C(=C\c1ccc(N(C)C)cc1)C2	nt	-18%	nt	nt	62*	nt
COc1cccc2cc(-c3nc4ccccc4[nH]3)c(=O)oc12	-4%	3.2µM*	-5	0	0	-6%
COc1ccccc1-n1cnnc1SCC(=O)N1CCN(S(=O)(=O)c2ccccc2)CC1	16µM*	3%	-1	-1	-1	-4%
CCCCC(=O)N(C)c1c(CC)nc2c(OCC(=O)c3ccc(F)cc3)cccn12	nt	0%	-12	0	0	nt
Cc1cc(C)nc(-n2nc(C)c(Sc3ccc(F)cc3)c2N)n1	6%	7.1µM*	-7	-1	5	-17%
Cc1sc(NC(=O)CSC2=NCCS2)nc1-c1ccccc1	-11%	-51%	4	-2	0	4%
Cc1cccc(-c2noc(C3CCCCC3)n2)c1	-2%	4.5µM*	-2	-2	-1	-9%
CCSc1nc2c(cnn2-c2ccccc2)c(=O)n1N	-4%	5µM*	-26	0	0	0%
O=C(CCC(=O)c1ccc[nH]1)c1ccc(Cl)cc1	3%	7.1µM*	5	-1	0	-4%
N#Cc1nc(-c2ccc(OCc3ccc(Cl)cc3)cc2)oc1N1CCCCCC1	nt	18%	nt	nt	0	nt
O=C(Nc1ccc(Cl)cc1)c1ccc(OCC2CCCO2)cc1 (stereo not given)	4%	4.5µM*	-9	-3	0	1%
COc1cc(/C=C(\C#N)C(=O)Nc2cccc(C(=O)O)c2)ccc1OCc1ccc(C)cc1	-6%	5µM*	-12	-2	-1	-4%
O=C(Nc1ccc(F)cc1)c1ccc2c(c1)NC(=O)c1ccccc1S2	nt	nt	8	nt	1	nt
CC(C)Cn1c(N)c(C(=O)CSc2nncs2)c(=O)n(C)c1=O	nt	8%	-6	1	0	-3%
O=C(Nc1ccccc1)N1CC=C(c2ccc(F)cc2)CC1	-12%	4µM*	15	0	1	-2%
CCOC(=O)CSc1nc2ccc(C)cc2cc1C#N	-1%	4µM*	2	-1	2	2%
COc1ccc(N2CCN(C(c3ccccc3)c3nnnn3C(C)C)CC2)cc1 (stereo not given)	nt	0%	nt	nt	61*	nt
Cc1ccc(CSc2nnc(SCC(=O)N/N=C/c3c[nH]c4ccccc34)s2)cc1	25µM*	-78%	5	1	-1	-8%
COc1ccccc1N1CCN(/N=C/C(Cl)=C/c2ccccc2)CC1	-5%	4µM*	1	-3	1	0%
O=C(Cc1ccccc1)Nc1nc2ccccc2s1	5%	10µM*	0	1	0	-3%
O=C(O)/C=C/c1ccc2ccccc2c1	nt	4%	nt	nt	-1	nt
Cn1c(C(=O)N2CCCC(C(=O)O)C2)cc2sccc21 (stereo not given)	5%	-2%	11	0	-1	-6%
Cn1/c(=N\NC(=O)c2ccccc2Cl)sc2ccccc21	0%	11µM*	-9	0	1	-5%
COc1ccc(NC(=O)/C=C/c2ccc(F)cc2)cn1	-7%	96%	-23	2	0	-4%
SMILES	PKM2 activator	BRCA1 expr act	TRPML1 blocker	IL-2 act	TRPML1 ag	PTAP TSG101 blk
C(=C\c1nc2ccccc2o1)/c1ccc2c(c1)OCO2	nt	?	nt	nt	1	nt
Cn1c(C(=O)NC2CCCCC2)cc2sccc21	-3%	5.6µM*	1	-1	0	-13%
c1cc2c3c(c1)CCC[N+]3(C1CCCCC1)CCC2	nt	nt	nt	nt	0	nt
CCc1cc(=O)[nH]c(SCc2nc(-c3ccc(C(F)(F)F)cc3)no2)n1	nt	nt	-5	nt	-1	nt
CCN1CCN(c2cc(C)c3cc(NC(=O)/C=C/c4cccc(Cl)c4)ccc3n2)CC1	nt	nt	6	nt	0	nt
CCc1ccc(NC(=O)N2CCN(c3nnc(C)c4c(C)n(-c5ccc(Cl)cc5)nc34)CC2)cc1	nt	nt	-22	nt	3	nt
Cc1nc(-c2ccc(NC(=O)Cc3ccccc3)cc2)cs1	nt	8.9µM*	21	-3	-2	-1%
COc1ccc(-c2ccc(-c3noc(-c4cc(OC)cc(OC)c4)n3)c(OC)n2)cc1	nt	nt	-15	nt	0	nt
Cc1ccc(-c2nn(-c3ccccc3)cc2C(=O)Nc2ccc(C(=O)O)cc2)cc1	-27%	10µM*	-9	1	0	-6%
O=C(Nc1nnc(-c2ccc(F)cc2)s1)c1ccco1	nt	2.8µM*	12	0	1	0%
O=C(NCCc1c[nH]c2ccccc12)c1ccc2c(c1)OCO2	nt	?	14	0	2	-3%
NC(=O)NCCC1=CCCCC1	1%	5%	-10	2	0	-6%
CCc1cccc(NC(=O)Nc2cccs2)c1	29%	11µM*	-2	0	0	-3%
O=C(NC(=S)Nc1cccnc1Cl)c1ccc(F)cc1	-6%	10µM*	9	0	-1	-4%
O=C(O)c1cnn(-c2nc(-c3ccc(Cl)cc3)cs2)c1C(F)(F)F	nt	4.5µM*	25	0	1	-13%
O=C1c2ccccc2C(=O)N1c1ccc2ncccc2c1	nt	12%	nt	nt	-1	nt
Cc1ccc(CN(CC2CCCO2)C(=O)CN2C(=O)C(C(C)C)Oc3ccccc32)o1 (stereo not given)	32µM*	-36%	14	-3	1	-14%
COc1cc2nc(Cl)nc(NC3CCN(Cc4ccccc4)CC3)c2cc1OC	nt	13%	nt	nt	0	nt
O=C1c2ccccc2S(=O)(=O)N1CC1CC(c2ccccc2Cl)=NO1 (stereo not given)	3%	5µM*	-12	-1	1	-1%
CC(=O)Nc1ccc(NC(=O)c2nc(SCc3ccccc3F)ncc2Cl)cc1	nt	-5%	nt	nt	-1	nt
Cc1nnc(NC(=O)c2ccccc2)s1	nt	nt	-12	nt	-1	nt
COc1cccc(Cn2cnc3c(cnn3C(C)(C)C)c2=O)c1	nt	nt	-12	nt	0	nt
Cc1ccc(-c2nc3ccsc3c(=O)o2)cc1	-9%	13µM*	21	0	0	-2%
COc1ccc(/C=N/Nc2nncc3ccccc23)cc1	-42%	7%	-13	-1	0	0%
COc1ccc(C(=O)NNC(=O)C(=O)/C=C(\O)c2ccc(C)cc2)cc1	nt	-29%	11	1	-1	-2%
